# Among all 170,000 compounds or so, about 900 (0.53%) were called active.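 Rule for the calls: active = relative growth at most 50% at the other temperature and 20+ points below 30 °C, or under 10% at both; inactive = the rest, inconclusive results apart.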 Shown is part of a subset that was picked to be rich in actives.
# Test: S. aureus growth inhibition at 42 and 30 °C, primary screen, LtaS inhibitor project, RN4220, two temperatures (AID 720641)
# Details: OD600, 20 h, 42 °C, stronger effect = lower value
Structure (SMILES),relative growth,relative growth (measured here: growth at 30 °C)
CCn1c(CSc2nc3ccccc3s2)nnc1SC(C)C(=O)Nc1ccc(N(C)C)cc1 (centres undefined),116% (inactive),97.9%
CS(=O)(=O)NCCNc1cc(-c2ccccc2)nc2ccccc12,99.5% (inactive),72.5%
O=C(CSc1nc2ccsc2c(=O)n1Cc1ccccn1)Nc1nccs1,94% (inactive),87.2%
CC1Cc2ccccc2N1c1ccc2ccccc2n1 (centres undefined),94.3% (inactive),99.6%
CCc1ccc2[nH]c(=O)c(CN(Cc3ccco3)C(=S)NCC(C)C)cc2c1,84% (inactive),74.7%
CC(=O)Oc1cccc2c1C(=O)C=CC2=O,2.55% (active),1.59%
CC1CCCCN1S(=O)(=O)CCNC(=O)c1ccccc1 (centres undefined),85.7% (inactive),88.4%
Cc1cc(SCc2ccc(F)cc2)c(C)cc1Cl,105% (inactive),102%
Cc1ccc(S(=O)(=O)N(C)c2ccc(OCC(=O)N3CCN(c4ncccn4)CC3)cc2)cc1,105% (inactive),95.7%
Cc1ccc2nc(Nc3ccccc3)cc(C)c2c1,75.4% (inactive),74.3%
Cc1cnc(C(=O)OCc2cc(=O)n3ccsc3n2)cn1,86.6% (inactive),101%
O=C(Nc1ccccc1)Nc1ccc(Cl)c(Cl)c1,2.14% (active),2.42%
CC1CCCCN1S(=O)(=O)c1ccc(I)cc1 (centres undefined),103% (inactive),105%
COc1cccc2c1OCc1sc3[nH]c(=S)[nH]c(=O)c3c1-2,50.5% (inactive),32.4%
CCOC(=O)c1cnc(SCSc2nc3ccccc3s2)nc1N,86.4% (inactive),87%
NC(=O)c1ncoc1-c1cccc(Cl)c1,108% (inactive),76%
Cc1cc(C)cc(NS(=O)(=O)c2ccc3c(c2)CC(=O)N3)c1,96.8% (inactive),77%
Cc1cc(C)c(NC(=O)CSC2=NN3CCCC(=O)N=C3S2)c(C)c1,95% (inactive),89%
CCOC(=O)Nc1sccc1C(N)=O,106% (inactive),101%
C1=CCC(/C=N/Nc2nc3ccccc3o2)CC1 (centres undefined),82% (inactive),84.9%
O=C(COC(=O)c1n[nH]c2ccccc12)Nc1ccc(N2CCOCC2)cc1,104% (inactive),96.3%
COc1ccc(OCCN2C(=O)c3ccccc3S2(=O)=O)cc1,102% (inactive),95%
CC(C)NC(=O)CSc1ccccc1C(=O)Nc1ccc(-n2cnnn2)cc1,102% (inactive),89.2%
Cc1ccccc1OCc1nc(C#N)c(NC(C)c2ccccc2)o1 (centres undefined),82.4% (inactive),79.9%
CC(=O)Nc1ccc2c(c1)CN(C1CCCCC1)CO2,90.6% (inactive),87.6%
Cc1ccc(-c2cc(C(=O)Oc3ccccc3Cl)no2)cc1C,0.23% (active),-0.03%

Structure (SMILES),relative growth,relative growth (measured here: growth at 30 °C)
CCOC(=O)OC(C)OC(=O)C1N2C(=O)C(NC(=O)[C@H](N)c3ccccc3)C2SC1(C)C (some centres undefined),-1.14% (active),-0.8%
COc1ccc(N=C2SCCCN2C(=O)C2CCCC2)cc1OC,94.4% (inactive),86%
N#Cc1c(-c2ccco2)cc(C2CC2)nc1SCC(=O)c1ccc(Br)cc1,82.6% (inactive),76.7%
Oc1c(Cl)cc(Cl)c(Cl)c1Cc1c(O)c(Cl)cc(Cl)c1Cl,-0.02% (active),-0.87%
CCC(CC)NCc1ccc(OC)c(C)c1OC,74.7% (inactive),81.6%
Cc1oc2c(F)c(F)c(F)c(F)c2c1S(=O)(=O)Nc1cccc(C(F)(F)F)c1,8.52% (active),1.85%
CC(C)n1c(CCC(=O)O)ccc1-c1ccc(F)cc1,126% (inactive),97.4%
CC(=O)N1CC=C(c2ccc(O)cc2)CC1,37.5% (inactive),31.2%
O=C(Nc1c[nH]c2ccccc12)NC1CCCC1,103% (inactive),62.5%
CC(C)NC(=O)COc1ccc(-c2nn(C)c(=O)c3ccccc23)cc1,92.3% (inactive),86.8%
CCc1nnc(NC(=O)C2CCCN2S(=O)(=O)c2ccccc2)s1 (centres undefined),119% (inactive),89.3%
O=C(Sc1nc(-c2ccccc2)c(-c2ccccc2)[nH]1)c1cccs1,84.6% (inactive),74.2%
CSc1n[nH]c(-c2ccco2)n1,101% (inactive),107%
O=C(NCCc1ccccc1)c1ccc(C(=O)c2ccccc2)o1,99.2% (inactive),94.2%
Cc1c2cn[nH]c(=O)c2c(C)n1Cc1ccccc1,88.3% (inactive),75.2%
O=C1COc2ccc(C3=Nn4c(nnc4-c4ccncc4)SC3)cc2N1,97.9% (inactive),85.9%
CCOC(=O)c1c(NC(=O)C(F)(F)F)sc2c1CCCC2,101% (inactive),93.2%
CCN1CCCC1CNC(=O)c1nnc(Cc2ccccc2OC)o1 (centres undefined),79.5% (inactive),88.3%
COc1ccc2c(c1)NC(c1ccccc1)c1cccn1-2 (centres undefined),69.2% (inactive),62.6%
Cc1c(C(=O)NC2CCCC2)oc2ccc(S(=O)(=O)N(C)C3CCCCC3)cc12,142% (inactive),89.2%
O=C(N/C=C/c1ccsc1)Nc1cc(C(F)(F)F)cc(C(F)(F)F)c1,-2.07% (active),-0.58%
Sc1ccc2ccccc2c1,82.2% (inactive),91%
COc1ccccc1NC(=O)Oc1ccc2ccncc2c1,105% (inactive),97.9%
FC(F)(F)C1CCCN(c2nsc3ccccc23)C1 (centres undefined),-0.41% (active),-0.5%
O=C(CSc1nnc(-c2ccccc2)o1)N(CC1CCCO1)c1nc2ccccc2s1 (centres undefined),101% (inactive),92.8%
O=C(Nc1cccc(-c2nc3ccccc3o2)c1)c1cccc(OCc2ccccc2)c1,124% (inactive),93.3%

Structure (SMILES),relative growth,relative growth (measured here: growth at 30 °C)
Cc1nc(/N=C(/N)NC(=O)Cc2ccccc2)nc2ccccc12,93.2% (inactive),87.1%
CCCOc1c(Br)cc(C(=O)O)cc1OC,90.2% (inactive),101%
N#CCSc1ccccc1NC(=O)CN1CCc2sccc2C1c1cccs1 (centres undefined),94.4% (inactive),87%
O=C(COc1ccccc1)NC(C(=O)O)C12CC3CC(CC(C3)C1)C2 (centres undefined),112% (inactive),83.1%
CCC(CC)C(=O)N(c1ccc(OC)cc1OC)C1C=CS(=O)(=O)C1 (centres undefined),99.8% (inactive),90.8%
Cc1onc(-c2ccccc2)c1C(=O)Nc1cccc(C(F)(F)F)c1,113% (inactive),87.3%
CCN(CC(=O)NCc1ccc(Cl)cc1)C(=O)c1c(C)noc1C,84.2% (inactive),95.1%
CC(C)(C)c1ccc(S(=O)(=O)N2CCN(C(=O)c3cc(-c4ccc(Br)cc4)n[nH]3)CC2)cc1,99.3% (inactive),102%
Cc1ccc2nc(COC(=O)Cn3[nH]c(=O)c4ccccc4c3=O)cc(=O)n2c1,78.6% (inactive),90.7%
CCOC(=O)N1CCC(N(CCOC)C(=S)Nc2ccccc2F)CC1,83.6% (inactive),74.7%
O=S(=O)(NC1CCCC1)c1ccc(S(=O)(=O)N2CCN(c3ncccn3)CC2)cc1,100% (inactive),79.4%
COc1cc(C2C(C(=O)Nc3ccccn3)=C(C)NC3=C2C(=O)CCC3)cc(OC)c1OC (centres undefined),98.5% (inactive),93.4%
CC(NC(=O)CN1CCc2sccc2C1c1cccs1)c1ccc2c(c1)OCCO2 (centres undefined),116% (inactive),98.8%
CCCCCc1c(C)nc(-c2ccccn2)[nH]c1=O,1.74% (active),1.83%
Cc1cc(N2CCCCC2)nc2ccc(NC(=O)CCC(=O)N3CCC(C)CC3)cc12,78.9% (inactive),78.2%
O=C(c1ccco1)N1CCN(C(=O)c2cc3c(s2)CCCC3)CC1,96.3% (inactive),87.5%
CN(C)C(=O)c1csc(C2COc3ccccc3O2)n1 (centres undefined),93.5% (inactive),87.9%
CCOC(=O)c1cnc2c(F)cc(F)cc2c1N1CCOCC1,118% (inactive),104%
C/C=C/c1ccc(OCC(=O)OC(C)C(N)=O)c(OC)c1 (centres undefined),71.1% (inactive),88.7%
CSCc1nnc(NC(=O)c2ccc(S(=O)(=O)N3CCCCC3C)cc2)o1 (centres undefined),0.19% (active),-0.08%
CC1CCCCN1S(=O)(=O)c1ccc(C(=O)Nc2nnc(-c3cccs3)o2)cc1 (centres undefined),2.04% (active),1.82%
COc1ccccc1CNC(=O)CNC1CCCCC1,96.2% (inactive),90%
CO[C@@H]1[C@@H](OC(N)=O)[C@H](O)[C@H](Oc2ccc3c(O)c(NC(=O)c4ccc(O)c(CC=C(C)C)c4)c(=O)oc3c2C)OC1(C)C,-0.38% (active),0.14%
COC(=O)C(N)c1ccccc1 (centres undefined),68.2% (inactive),90.3%
COCCn1c(SC)nc2c(c1=O)SCC2,96% (inactive),94.8%
